# Several values for one entry are separate records, joined by “and”; a condition that tells them apart may be missing. Identical values can stand only once. Out of some 5,500 compounds screened, about 2,000 (36%) were called active. Not shown: some 18% with an inconclusive outcome. This is one part of the list. A number with no mark means an inactive call. Rule as the data show it: active = normalized growth mostly below about 0.91 (no sharp cut-off); inconclusive = no clear call, values can overlap the other calls; inactive = mostly above about 0.92.
# Assay: chemical genetic growth profiling, strain panel (AID 1159580);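 also: tested at 20 µM; growth read once vehicle control cultures reached saturation at 30 °C; 1 = growth at the plate median or of vehicle wells; lower values mean less growth of the strain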
# Details: S. cerevisiae deletion strains, growth OD
structure (smiles),measurement,setting,value
c1ccc2[nH]c(-c3cscn3)nc2c1,normalized growth,"locus YAL021C, strain ccr4, active compounds read low",0.964
same,normalized growth,"locus YAL026C, strain drs2, active compounds read low",0.956
same,normalized growth,"locus YAL030W, strain snc1, active compounds read low",1.01
same,normalized growth,"locus YBL061C, strain skt5, active compounds read low",1.01
same,normalized growth,"locus YBR009C, strain hhf1, active compounds read low",0.965
same,normalized growth,"locus YBR021W, strain FUR4, active compounds read low",0.946
same,normalized growth,"locus YBR023C, strain chs3, active compounds read low",0.993
same,normalized growth,"locus YBR171W, strain sec66, active compounds read low",1
same,normalized growth,"locus YBR229C, strain ROT2, active compounds read low",0.991
same,normalized growth,"locus YBR231C, strain swc5, active compounds read low",0.958
same,normalized growth,"locus YBR279W, strain paf1, active compounds read low",1.01
same,normalized growth,"locus YCL011C, strain gbp2, active compounds read low",0.982
same,normalized growth,"locus YCL016C, strain dcc1, active compounds read low",0.95
same,normalized growth,"locus YCL029C, strain bik1, active compounds read low",0.945
same,normalized growth,"locus YCL061C, strain MRC1, active compounds read low",0.991
same,normalized growth,"locus YCL069W, strain vba3, active compounds read low",0.996
same,normalized growth,"locus YCR088W, strain abp1, active compounds read low",1.01
same,normalized growth,"locus YDL005C, strain med2, active compounds read low",1.02
same,normalized growth,"locus YDL035C, strain GPR1, active compounds read low",0.996
same,normalized growth,"locus YDL040C, strain nat1, active compounds read low",1.01
same,normalized growth,"locus YDL074C, strain BRE1, active compounds read low",0.94
same,normalized growth,"locus YDL101C, strain DUN1, active compounds read low",1.01
same,normalized growth,"locus YDL134C, strain PPH21, active compounds read low",0.998
same,normalized growth,"locus YDL185W, strain tfp1, active compounds read low",1.01
same,normalized growth,"locus YDL192W, strain arf1, active compounds read low",1.01
same,normalized growth,"locus YDR069C, strain doa4, active compounds read low",0.988
same,normalized growth,"locus YDR101C, strain arx1, active compounds read low",0.945
same,normalized growth,"locus YDR137W, strain rgp1, active compounds read low",0.91
same,normalized growth,"locus YDR159W, strain sac3, active compounds read low",0.965
same,normalized growth,"locus YDR162C, strain NBP2, active compounds read low",1.01
same,normalized growth,"locus YDR195W, strain ref2",1.15 [resistant] (active)
same,normalized growth,"locus YDR297W, strain sur2, active compounds read low",1.03
same,normalized growth,"locus YDR318W, strain mcm21, active compounds read low",0.998
same,normalized growth,"locus YDR334W, strain swr1, active compounds read low",0.998
same,normalized growth,"locus YDR335W, strain msn5, active compounds read low",1.02
same,normalized growth,"locus YDR388W, active compounds read low",1.01
same,normalized growth,"locus YDR392W, strain spt3, active compounds read low",0.867
same,normalized growth,"locus YDR502C, strain sam2, active compounds read low",0.971
same,normalized growth,"locus YEL003W, strain gim4, active compounds read low",0.132 (active)
same,normalized growth,"locus YEL037C, strain rad23, active compounds read low",0.991
same,normalized growth,"locus YEL061C, strain CIN8 (second series), active compounds read low",1
same,normalized growth,"locus YEL061C, strain CIN8, active compounds read low",0.987
same,normalized growth,"locus YER015W, strain faa2, active compounds read low",0.997
same,normalized growth,"locus YER016W, strain bim1, active compounds read low",0.995
same,normalized growth,"locus YER110C, active compounds read low",1.02
same,normalized growth,"locus YER111C, strain swi4, active compounds read low",1.01
same,normalized growth,"locus YER155C, strain BEM2 (second series), active compounds read low",0.833 (active)
same,normalized growth,"locus YER155C, strain BEM2, active compounds read low",0.991
same,normalized growth,"locus YER167W, strain BCK2, active compounds read low",0.997
same,normalized growth,"locus YFR010W, strain ubp6, active compounds read low",0.986
same,normalized growth,"locus YGL078C, strain dbp3, active compounds read low",1.01
same,normalized growth,"locus YGL086W, strain mad1, active compounds read low",0.959
same,normalized growth,"locus YGL167C, strain pmr1, active compounds read low",1.02
same,normalized growth,"locus YGL173C, strain kem1, active compounds read low",1.01
same,normalized growth,"locus YGL227W, strain vid30, active compounds read low",1.02
same,normalized growth,"locus YGL240W, strain doc1, active compounds read low",0.957
same,normalized growth,"locus YGL248W, strain PDE1, active compounds read low",0.992
same,normalized growth,"locus YGL253W, strain hxk2, active compounds read low",0.998
same,normalized growth,"locus YGR135W, strain pre9, active compounds read low",1.04
same,normalized growth,"locus YGR252W, strain gcn5, active compounds read low",0.962
same,normalized growth,"locus YHR013C, strain ard1, active compounds read low",0.922
same,normalized growth,"locus YHR027C, strain rpn1, active compounds read low",1.01
same,normalized growth,"locus YHR030C, strain SLT2, active compounds read low",0.992 and 0.96
same,normalized growth,"locus YHR079C, strain IRE1 (second series), active compounds read low",1
same,normalized growth,"locus YHR079C, strain IRE1, active compounds read low",0.963
same,normalized growth,"locus YHR094C, strain hxt1, active compounds read low",1.01
same,normalized growth,"locus YHR129C, strain ARP1, active compounds read low",0.993
same,normalized growth,"locus YHR142W, strain chs7, active compounds read low",1
same,normalized growth,"locus YHR200W, strain rpn10, active compounds read low",1
same,normalized growth,"locus YIL066C, strain RNR3, active compounds read low",0.954
same,normalized growth,"locus YIL073C, strain SPO22, active compounds read low",1.06
same,normalized growth,"locus YIL125W, strain kgd1, active compounds read low",1
same,normalized growth,"locus YIR030C, strain dcg1, active compounds read low",0.994
same,normalized growth,"locus YJL092W, strain hpr5, active compounds read low",0.997
same,normalized growth,"locus YJL095W, strain BCK1 (second series), active compounds read low",1.02
same,normalized growth,"locus YJL095W, strain BCK1, active compounds read low",0.997 and 0.958
same,normalized growth,"locus YJL115W, strain asf1, active compounds read low",1
same,normalized growth,"locus YJL129C, strain trk1, active compounds read low",1.02
same,normalized growth,"locus YJL134W, strain LCB3, active compounds read low",1
same,normalized growth,"locus YJL154C, strain vps35, active compounds read low",1.01
same,normalized growth,"locus YJL164C, strain tpk1, active compounds read low",0.966
same,normalized growth,"locus YJL166W, strain qcr8, active compounds read low",1
same,normalized growth,"locus YJL168C, strain set2, active compounds read low",1.01
same,normalized growth,"locus YJL187C, strain SWE1 (second series), active compounds read low",0.974
same,normalized growth,"locus YJR043C, strain POL32, active compounds read low",0.964
same,normalized growth,"locus YJR066W, strain TOR1, active compounds read low",0.917
same,normalized growth,"locus YJR075W, strain HOC1, active compounds read low",0.979
same,normalized growth,"locus YKL009W, strain mrt4, active compounds read low",1.02

# From PubChem BioAssay AID1159580 (chemical genetic matrix, 2015)
